From PubChem BioAssay (Tox21)
Records with an inconclusive call do not appear. Activity calls are given as the source filed them. Unless noted, calls come from the whole dose curve.

Columns and labels:
[1] = Nuclear factor erythroid 2-related factor 2/antioxidant responsive element (Nrf2/ARE) small molecule agonists: qHTS cell viability counter screen in human keratinocytes (AID 1919968; active = well fitted curve in the direction sought with a large enough effect in the repeat runs; an effect the other way counts as inactive or inconclusive; note: nearly all actives have a fitted effect of over 55% in size; note: potency is the fitted concentration of half-maximal effect)
Outline: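 Cytotoxicity was multiplexed with the Nrf2/ARE luciferase assay in the same wells. Stably transfected HaCaT keratinocytes were treated with test compounds for 23 h at 37 C. Cell viability was then measured by CellTiter-Fluor fluorescence.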

[2] = Nuclear factor erythroid 2-related factor 2/antioxidant responsive element (Nrf2/ARE) small molecule agonists: luciferase reporter gene qHTS assay in human keratinocytes (AID 1919969); note: nearly all actives have a fitted effect of over 35% in size; note: potency is the fitted concentration of half-maximal effect
[3] = biological target: Gonadotropin-releasing hormone receptor (Homo sapiens) (UniProt P30968); test: Human gonadotropin-releasing hormone receptor (GnRHR) small molecule agonists, calcium flux assay in GnRHR-HEK293 cells (AID 1920063); note: nearly all actives have a fitted effect of over 35% in size
Gonadotropin-releasing hormone receptor (Homo sapiens), sequence (P30968 whole entry, looked up): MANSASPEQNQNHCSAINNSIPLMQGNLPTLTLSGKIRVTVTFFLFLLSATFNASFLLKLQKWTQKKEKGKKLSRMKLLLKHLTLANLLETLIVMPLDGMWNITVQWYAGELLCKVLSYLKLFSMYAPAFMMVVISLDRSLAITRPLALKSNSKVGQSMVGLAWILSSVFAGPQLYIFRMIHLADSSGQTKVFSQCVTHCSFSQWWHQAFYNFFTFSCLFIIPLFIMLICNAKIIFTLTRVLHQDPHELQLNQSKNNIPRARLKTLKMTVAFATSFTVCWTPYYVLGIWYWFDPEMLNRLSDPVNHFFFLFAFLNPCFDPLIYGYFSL
Outline: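 Agonist activity was measured as intracellular calcium flux in HEK293 cells engineered to stably express human GnRHR. After dye loading for 1 hour at 37 C, compounds in DMSO were added and fluorescence was followed for 3 minutes.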

[4] = biological target: KiSS-1 receptor (Homo sapiens) (UniProt Q969F8); test: Human kisspeptin (KISS1R) small molecule agonists, calcium flux assay in KISS1R-HEK293 cells (AID 1920064; active = well fitted curve in the direction sought with a large enough effect in the repeat runs; an effect the other way counts as inactive or inconclusive)
KiSS-1 receptor (Homo sapiens), sequence (Q969F8 whole entry, looked up): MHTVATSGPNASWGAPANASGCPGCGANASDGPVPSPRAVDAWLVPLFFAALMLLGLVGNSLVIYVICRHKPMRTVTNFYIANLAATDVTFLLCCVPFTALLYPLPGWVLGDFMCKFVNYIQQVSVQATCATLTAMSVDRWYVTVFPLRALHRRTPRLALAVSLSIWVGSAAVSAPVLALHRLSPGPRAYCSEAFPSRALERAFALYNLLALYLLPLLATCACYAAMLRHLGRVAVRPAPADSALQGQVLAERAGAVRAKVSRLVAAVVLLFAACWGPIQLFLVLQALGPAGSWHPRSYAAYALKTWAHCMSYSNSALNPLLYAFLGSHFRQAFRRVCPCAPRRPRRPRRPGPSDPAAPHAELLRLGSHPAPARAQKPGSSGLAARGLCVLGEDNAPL
Outline: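 Agonist activity is monitored as intracellular calcium rise in engineered HEK293 cells carrying human KISS1R. Cells are dye-loaded for 1 h at 37 C before compound addition, and fluorescence is recorded for 3 min.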

[5] = G protein-coupled receptor (GPCR) small molecule agonists, calcium flux assay: HEK293 wild type cell line counter screen (AID 1920065)
Outline: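 Seed cells, incubate 18 h (37 C, 5% CO2); add calcium dye, 1 h at 37 C; pin-transfer compounds, ATP control or DMSO; read fluorescence 480/540 nm each second for 3 min.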

[6] = p53 small molecule agonists, cell-based qHTS assay with human liver microsomes (AID 1963577)
Outline: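 Fluorescence of the beta-lactamase reporter in p53RE-bla cells, detected with LiveBLAzer substrate (2 h, room temperature, dark), served as the read-out after 16 h compound exposure at 37 C with human liver microsomes and NADPH, each 0.5 mg/mL final.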

[7] = p53 small molecule agonists, cell-based qHTS assay with rat liver microsomes: qHTS cell viability counter screen (AID 1963580); note: nearly all actives have a fitted effect of over 45% in size
Outline: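 After the beta-lactamase ratio was read, CellTiter-Glo was added to the same wells and luminescence measured at 30 min; cells had been treated 16 h at 37 C with compounds, rat liver microsomes and NADPH (0.5 mg/mL final each).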

[8] = p53 small molecule agonists, cell-based qHTS assay: qHTS cell viability counter screen (AID 1963581); note: nearly all actives have a fitted effect of over 45% in size
Outline: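 Viability was counter-screened in parallel with the p53 agonist reporter by measuring intracellular ATP luminescence in the same HCT-116 p53RE-bla wells after 16 h compound treatment at 37 C.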

[9] = p53 small molecule agonists, cell-based qHTS assay (AID 1963582; active = well fitted activation curve with a large enough effect in the signal ratio in the repeat runs, not every such curve was filed as active; the % refers to the signal ratio)
Outline: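 Cells carrying a p53-responsive bla reporter are treated with test compounds for 16 h at 37 C; beta-lactamase activity is then detected with LiveBLAzer B/G FRET substrate after 2 h at room temperature.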

[10] = biological target: 5-hydroxytryptamine receptor 2A (Homo sapiens) (UniProt P28223); test: 5-hydroxytryptamine receptor 2A (HTR2A) small molecule agonists, cell-based qHTS assay (AID 1963587); note: nearly all actives have a fitted effect of over 30% in size; note: potency is the fitted concentration of half-maximal effect
5-hydroxytryptamine receptor 2A (Homo sapiens), sequence (P28223 whole entry, looked up): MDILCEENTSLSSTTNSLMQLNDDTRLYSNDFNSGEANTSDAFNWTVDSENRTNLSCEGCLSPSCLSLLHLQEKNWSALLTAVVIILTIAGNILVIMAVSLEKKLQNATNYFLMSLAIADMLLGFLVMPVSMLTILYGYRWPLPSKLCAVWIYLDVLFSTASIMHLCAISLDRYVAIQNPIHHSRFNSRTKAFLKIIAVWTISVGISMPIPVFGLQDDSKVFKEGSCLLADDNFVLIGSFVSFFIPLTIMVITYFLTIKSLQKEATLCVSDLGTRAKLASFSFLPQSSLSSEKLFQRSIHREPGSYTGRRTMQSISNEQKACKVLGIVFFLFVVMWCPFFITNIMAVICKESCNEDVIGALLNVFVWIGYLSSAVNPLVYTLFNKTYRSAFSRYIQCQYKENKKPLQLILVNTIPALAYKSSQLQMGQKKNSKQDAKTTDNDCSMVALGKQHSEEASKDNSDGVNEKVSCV
Outline: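 CHO cells stably expressing human HTR2A, plated 18 h, loaded with calcium dye 1 h at 37 C. Agonist mode: compounds added and intracellular calcium fluorescence recorded kinetically for 2 min at 1 sec intervals.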

[11] = biological target: Muscarinic acetylcholine receptor M1 (Homo sapiens) (UniProt P11229); test: Cholinergic receptor muscarinic 1 (CHRM1) small molecule antagonists, cell-based qHTS assay (AID 1963588); note: nearly all actives have a fitted effect of over 40% in size
Muscarinic acetylcholine receptor M1 (Homo sapiens), sequence (P11229 whole entry, looked up): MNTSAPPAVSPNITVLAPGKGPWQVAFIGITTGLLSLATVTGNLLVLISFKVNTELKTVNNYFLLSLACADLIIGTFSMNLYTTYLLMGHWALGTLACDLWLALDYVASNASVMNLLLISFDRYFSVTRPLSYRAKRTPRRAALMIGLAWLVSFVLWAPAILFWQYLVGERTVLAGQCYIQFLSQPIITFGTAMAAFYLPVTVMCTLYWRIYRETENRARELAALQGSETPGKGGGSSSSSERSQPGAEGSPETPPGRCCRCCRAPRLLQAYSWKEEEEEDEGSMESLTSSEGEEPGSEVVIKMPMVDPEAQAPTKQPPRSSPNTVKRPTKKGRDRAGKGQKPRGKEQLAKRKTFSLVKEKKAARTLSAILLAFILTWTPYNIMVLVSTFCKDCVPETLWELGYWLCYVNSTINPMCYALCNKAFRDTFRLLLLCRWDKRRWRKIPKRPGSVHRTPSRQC
Outline: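 Compounds were tested at 15 concentrations in three independent runs. Dye-loaded CHRM1-CHO cells were exposed 5 min at room temperature before stimulation by acetylcholine added at 50nM. Intracellular calcium was read kinetically on FDSS for 3 min.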

[12] = biological target: Muscarinic acetylcholine receptor M1 (Homo sapiens) (UniProt P11229); test: Cholinergic receptor muscarinic 1 (CHRM1) small molecule agonists, cell-based qHTS assay (AID 1963589); note: nearly all actives have a fitted effect of over 35% in size
Outline: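 Cells were plated and incubated 18 h at 37 C/5% CO2, loaded with calcium dye for 1 h at 37 C, then treated with compounds in DMSO. Fluorescence was recorded kinetically at 1 sec intervals.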

[13] = cAMP Responsive Elements (CRE) small molecule agonists, cell-based qHTS assay (AID 1963590)
Outline: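 Cells carrying a CRE-driven beta-lactamase reporter (HEK 293T) are seeded, incubated overnight (18 h), and treated with test compounds for 3 h at 37 C; reporter activity is then detected with a FRET substrate after 2 h at room temperature.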

[14] = biological target: Beta-2 adrenergic receptor (Homo sapiens) (UniProt P07550); test: Adrenergic beta2 receptor (ADRB2) small molecule antagonists, cell-based qHTS assay (AID 1963592); note: series mostly up to about 92 µM; nearly all actives have a fitted effect of over 50% in size
Beta-2 adrenergic receptor (Homo sapiens), sequence (P07550 whole entry, looked up): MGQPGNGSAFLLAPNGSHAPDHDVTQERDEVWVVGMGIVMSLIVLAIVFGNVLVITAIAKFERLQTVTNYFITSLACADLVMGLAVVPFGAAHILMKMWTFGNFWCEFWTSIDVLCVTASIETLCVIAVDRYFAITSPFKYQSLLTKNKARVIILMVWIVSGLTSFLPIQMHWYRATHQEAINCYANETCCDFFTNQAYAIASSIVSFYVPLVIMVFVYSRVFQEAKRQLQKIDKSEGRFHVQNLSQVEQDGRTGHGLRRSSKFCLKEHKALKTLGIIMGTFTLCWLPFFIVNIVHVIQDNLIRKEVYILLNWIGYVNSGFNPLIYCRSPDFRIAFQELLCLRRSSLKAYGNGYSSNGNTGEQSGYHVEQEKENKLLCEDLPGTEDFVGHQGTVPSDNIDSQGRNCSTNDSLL
Outline: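 Assay format: CHO-ADRB2 cells, 18-20hr seeding at 37C/5% CO2, then compound plus 1nM isoproterenol agonist mix for 0.5hr RT. Homogeneous time-resolved fluorescence cAMP detection after 1hr, expressed as 665/615 nm ratio.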

[15] = biological target: D(2) dopamine receptor (Homo sapiens) (UniProt P14416); test: Dopamine D2 receptor (DRD2) small molecule agonists, cell-based qHTS assay (AID 1963594); note: nearly all actives have a fitted effect of over 35% in size
D(2) dopamine receptor (Homo sapiens), sequence (P14416 whole entry, looked up): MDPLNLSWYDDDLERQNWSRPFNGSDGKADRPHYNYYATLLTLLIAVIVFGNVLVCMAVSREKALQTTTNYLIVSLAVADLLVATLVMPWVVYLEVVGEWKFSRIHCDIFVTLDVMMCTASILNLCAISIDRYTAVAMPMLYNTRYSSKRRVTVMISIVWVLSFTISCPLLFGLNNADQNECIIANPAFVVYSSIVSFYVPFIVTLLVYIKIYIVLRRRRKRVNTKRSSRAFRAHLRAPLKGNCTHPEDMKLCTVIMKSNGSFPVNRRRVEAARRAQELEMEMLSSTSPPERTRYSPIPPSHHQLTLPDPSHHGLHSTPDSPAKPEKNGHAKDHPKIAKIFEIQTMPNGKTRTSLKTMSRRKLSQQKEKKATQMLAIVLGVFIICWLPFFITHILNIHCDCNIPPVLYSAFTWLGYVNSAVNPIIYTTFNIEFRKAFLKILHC
Outline: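 HEK293 cells stably expressing human DRD2, pre-treated with PDE inhibitor Ro20-1724 (0.1 mM final) and compound 10 min at room temperature, then stimulated with NKH477 (200nM […]) for 30 min. cAMP read by HTRF (665/620 nm).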

[16] = biological target: D(2) dopamine receptor (Homo sapiens) (UniProt P14416); test: Dopamine D2 receptor (DRD2) small molecule antagonists, cell-based qHTS assay (AID 1963595; active = well fitted inhibition curve with a large enough effect in the signal ratio in the repeat runs, with a control signal flat; the % refers to the signal ratio)
Outline: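 In this cell-based antagonist screen, compounds act for 10 min at room temperature before a 30 min challenge with 12 nM quinpirole and 200 nM NKH477. cAMP is quantified by HTRF competition in DRD2-HEK293 cells containing 0.1 mM Ro20-1724.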

[17] = p53 small molecule agonists, cell-based qHTS assay with human liver microsomes: qHTS cell viability counter screen (AID 1963579); note: nearly all actives have a fitted effect of over 45% in size; note: potency is the fitted concentration of half-maximal effect
Outline: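 Cytotoxicity counter screen: p53RE-bla, 4,000 cells/well; 5 h settle, 37 C/5% CO2; cpd + HLM 0.5 mg/mL + NADPH 0.5 mg/mL (final); 16 h, 37 C; CellTiter-Glo, 30 min RT, luminescence.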

[18] = biological target: 5-hydroxytryptamine receptor 2A (Homo sapiens) (UniProt P28223); test: 5-hydroxytryptamine receptor 2A (HTR2A) small molecule antagonists, cell-based qHTS assay (AID 1963586); note: nearly all actives have a fitted effect of over 45% in size; note: potency is the fitted concentration of half-maximal effect
Outline: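 CHO cells stably expressing human HTR2A were plated for 18 h at 37 C, then loaded with calcium dye for 1 h. Compounds were preincubated 5 min at room temperature before DOI (4 nM solution) was added. Kinetic fluorescence was read for 3 min.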

[19] = cAMP Responsive Elements (CRE) small molecule antagonists, cell-based qHTS assay (AID 1963591; active = well fitted inhibition curve with a large enough effect in the signal ratio in the repeat runs, not every such curve was filed as active; the % refers to the signal ratio)
Outline: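 Cells (CRE-bla HEK 293T, DMEM with 10% dialyzed FBS and 25 mM HEPES) are seeded and incubated 18 h. Compounds are added with NKH477 agonist at 0.25 uM final for 3 h, then FRET substrate for 2 h.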

[20] = p53 small molecule agonists, cell-based qHTS assay with rat liver microsomes (AID 1963578)
Outline: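 Cells carrying a p53 response element–beta-lactamase reporter were plated and rested 5 h, then dosed with compound in DMSO plus rat liver microsomes and NADPH, each at 0.5 mg/mL final. After 16 h at 37 C, LiveBLAzer substrate was added for 2 h.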
% is set by controls: 0 for no effect and ±100 for the full control effect.

Cc1ccc(=O)n(-c2ccccc2)c1
inactive: Potency [1] | Potency [2] | Potency [3] | outcome [4] | outcome [5] | Potency [6] | Potency [7] | Potency [8] | Potency [9] | Potency [10] | Potency [11] | Potency [12] | Potency [13] | Potency [14] | Potency [15] | Potency [16]

Nc1nc(N)c(-c2ccccc2)s1
inactive: Potency [1] | Potency [2] | Potency [3] | outcome [4] | outcome [5] | Potency [6] | Potency [17] | Potency [8] | Potency [18] | Potency [11] | Potency [12] | Potency [19] | Potency [14] | Potency [15] | Potency [16]

CN1CN(C)CN(C)C1
inactive: Potency [1] | Potency [2] | Potency [3] | outcome [4] | outcome [5] | Potency [6] | Potency [17] | Potency [7] | Potency [18] | Potency [10] | Potency [11] | Potency [13] | Potency [19] | Potency [14] | Potency [15] | Potency [16]

O=C1CCCCCCCCCCOCCCCO1
inactive: Potency [1] | Potency [3] | outcome [4] | outcome [5] | Potency [6] | Potency [7] | Potency [8] | Potency [9] | Potency [18] | Potency [10] | Potency [12] | Potency [13] | Potency [19] | Potency [14] | Potency [15] | Potency [16]
active: Potency [2] 30.6 µM

C/C(=C(\CCOP(=O)(O)O)SC(=O)c1ccccc1)N(C=O)Cc1cnc(C)nc1N
inactive: activity change, negative = cytotoxicity [1] -6.37% [at 8.39 µM] | activity, positive = activation [2] -0.129% [at 8.39 µM] | activity change [3] -0.163% [at 5.22 µM, stronger effect = higher value] | activation [4] -0.956% [at 6.97 µM] | activation [5] -0.0907% [at 5.23 µM] | activation [6] -1.03% [at 5.99 µM] | activity change, negative = cytotoxicity [17] 1.21% [at 5.99 µM] | activation [9] 1.46% [at 5.99 µM] | activation [10] -0.64% [at 7.02 µM] | activity, negative = inhibition [11] 1.74% [at 5.58 µM] | activation [12] -0.572% [at 6.97 µM] | activation [13] 1.28% [at 8.39 µM] | activity change, negative = inhibition [19] 1.78% [at 8.39 µM] | activity change, negative = inhibition [14] 2.25% [at 8.39 µM] | activation [15] 3.76% [at 8.39 µM] | activity change, negative = inhibition [16] 2.34% [at 8.38 µM]

ICCc1ccccc1
active: Potency [2] 67.2 µM | Potency [17] 28.3 µM
inactive: Potency [1] | Potency [3] | outcome [4] | outcome [5] | Potency [6] | Potency [7] | Potency [18] | Potency [11] | Potency [12] | Potency [14] | Potency [15] | Potency [16]

CCCCCCCCCCCCCCN(CCO)CCO
active: Potency [1] 27.3 µM | Potency [10] 21.9 µM
inactive: Potency [2] | Potency [3] | outcome [4] | outcome [5] | Potency [6] | Potency [7] | Potency [8] | Potency [18] | Potency [14] | Potency [15] | Potency [16]

O=C1c2ccccc2C(=O)c2cc(Cl)ccc21
inactive: activity change, negative = cytotoxicity [1] -4.18% [at 8.39 µM] | activity, positive = activation [2] 3.42% [at 8.39 µM] | activity change [3] -1.12% [at 5.22 µM, stronger effect = higher value] | activation [4] -0.408% [at 6.97 µM] | activation [5] -1.07% [at 5.23 µM] | activation [20] 1.77% [at 5.99 µM] | activity change, negative = cytotoxicity [17] 3.98% [at 5.99 µM] | activity change, negative = cytotoxicity [7] 0.229% [at 5.99 µM] | activation [9] -0.497% [at 5.99 µM] | activity, negative = inhibition [18] 0.237% [at 5.62 µM] | activation [10] -2.59% [at 7.02 µM] | activity, negative = inhibition [11] -8.9% [at 5.58 µM] | activation [12] -0.206% [at 6.97 µM] | activation [13] -1.41% [at 8.39 µM] | activity change, negative = inhibition [19] -1.91% [at 8.39 µM] | activity change, negative = inhibition [14] -7.09% [at 8.39 µM] | activity change, negative = inhibition [16] -1.19% [at 8.38 µM]

c1ccc(C(O[C@H]2CCCN(CCc3ccc4c(c3)OCO4)C2)c2ccccc2)cc1
active: Potency [18] 9.18 µM
inactive: Potency [1] | Potency [2] | Potency [3] | outcome [4] | outcome [5] | Potency [20] | Potency [17] | Potency [7] | Potency [8] | Potency [10] | Potency [13] | Potency [19] | Potency [15] | Potency [16]

CCCCCCCCCCCBr
inactive: Potency [1] | Potency [2] | Potency [3] | outcome [4] | outcome [5] | Potency [20] | Potency [17] | Potency [7] | Potency [9] | Potency [18] | Potency [10] | Potency [11] | Potency [12] | Potency [13] | Potency [19] | Potency [14] | Potency [15] | Potency [16]

CCc1cccc(C)c1N(C(=O)C(=O)O)C(C)COC (configuration not stated)
inactive: Potency [1] | Potency [2] | Potency [3] | outcome [4] | outcome [5] | Potency [20] | Potency [17] | Potency [7] | Potency [8] | Potency [9] | Potency [18] | Potency [10] | Potency [11] | Potency [12] | Potency [13] | Potency [19] | Potency [14] | Potency [15] | Potency [16]

CCCCOc1cc(C(=O)OCCN(CC)CC)ccc1N
inactive: Potency [1] | Potency [2] | Potency [3] | outcome [4] | outcome [5] | Potency [20] | Potency [17] | Potency [7] | Potency [8] | Potency [9] | Potency [10] | Potency [11] | Potency [12] | Potency [13] | Potency [19] | Potency [14] | Potency [15] | Potency [16]

C1CCN2C[C@@H]3C[C@@H](CN4CCCC[C@@H]34)[C@H]2C1
inactive: Potency [1] | Potency [2] | Potency [3] | outcome [4] | outcome [5] | Potency [20] | Potency [17] | Potency [7] | Potency [8] | Potency [9] | Potency [13] | Potency [19] | Potency [14] | Potency [15] | Potency [16]

Cc1ccccc1C#N
inactive: Potency [1] | Potency [2] | Potency [3] | outcome [4] | outcome [5] | Potency [20] | Potency [17] | Potency [7] | Potency [8] | Potency [9] | Potency [18] | Potency [10] | Potency [12] | Potency [13] | Potency [19] | Potency [14] | Potency [15] | Potency [16]
